From PubChem BioAssay (NCATS)
Values without a mark were called inactive. Calls of active or inactive are those of the source. Calls come from the whole dose curve.

Each compound was assayed against Glucocorticoid receptor (Homo sapiens) (UniProt P04150) (assay: GR-EFC Redistribution (AID 451)). Settings: CHO-K1 GR-EFC translocation, beta-gal luminescence, 2 h.
Text: NIH Molecular Libraries Screening Centers Network [MLSCN]
NIH Chemical Genomics Center [NCGC]
The glucocorticoid receptor (GR) is a cytoplasmic receptor that belongs to the nuclear receptor family of ligand-dependent transcription factors. Upon glucocorticoid binding to its receptor, the glucocorticoid-GR complex translocates into the nucleus, where it binds as a dimer to specific DNA sequences (glucocorticoid response elements), enhancing or suppressing transcription of a wide variety of glucocorticoid-responsive genes. In addition to their important roles in normal physiology and metabolism, glucocorticoids are administered exogenously as treatments for a wide variety of allergic, autoimmune, and neoplastic conditions. Identification of compounds that modulate aspects of GR signalling would be useful in dissecting glucocorticoid response pathways as well as developing GR modulators with more targeted clinical effects.
Traditionally, GR modulators have been identified using receptor binding or direct transactivation assays. However, assays for glucocorticoid-dependent nuclear translocation can also be used to screen for compounds affecting GR signaling.
Immunocytochemical staining has been used to assay for GR translocation, but is not suitable for high throughout screening due to the multiple reagent addition and wash steps required. Recently, a novel cell-based GR assay in Enzyme Fragment Complementation (EFC) format was developed by DiscoveRx (Fremont, CA). The assay uses EFC of b-galactosidase (b-gal) as an indicator of GR-translocation in engineered CHO-K1 biosensor cells. The enzyme acceptor (EA) fragment of b-gal resides in the nucleus , as designed through the use of a proprietary set of sequence additions and modifications. The small peptide enzyme donor (ED) fragment of b-gal is fused directly to the C-terminus of GR, and is localized in the cytoplasm is the absence of receptor signaling. Upon binding to a GR ligand, the complex translocates to the nucleus, where intact enzyme activity is restored by complementation and b-gal activity is detected. We optimized this GR-EFC assay in homogenous 1536-well plate assay format for high throughput screening.
NCGC Assay Protocol Summary:
CHO-K1 cells stably expressing NLS-enzyme acceptor fragment (EA) of b-gal and GR-enzyme donor (ED) fragment of b-gal were maintained in F12 medium (Invitrogen, Carlsbad, CA) at 37 Celsius degrees under a humidified atmosphere containing 5% CO2 and 95% air. The medium contained 10% FBS, 2 mM L-glutamine, 50 U/ml penicillin 50 ug/ml streptomycin, and 250 ug/ml hygromycin and 500 ug/ml G418 (Invitrogen).
GR-translocation was measured beta-gal enzyme activity using the PathHunter Detection Kit containing cell membrane permeablizing reagent and beta-gal substrate (DiscoveRx, Fremont, CA). All compounds were screened as titrations from 0.6 nM to 46 uM final concentration. The assay was performed in 1536-well format as follows:
5 uL cell suspension (1,000 cells)/well
Incubation at 37 Celsius degrees for two hours
1.25 uL 1X detection buffer from the kit supplied by DiscoveRx
Incubation at room temperature for one hour
Read plate in luminescence mode in ViewLux plate reader (PerkinElmer)
Keywords: NIH Roadmap, MLSCN, MLI, MLSMR, GR-EFC, GREFC, qHTS, NCGC
Potency is the fitted concentration of half-maximal effect.

Sequence of Glucocorticoid receptor (Homo sapiens) (P04150 whole entry, looked up): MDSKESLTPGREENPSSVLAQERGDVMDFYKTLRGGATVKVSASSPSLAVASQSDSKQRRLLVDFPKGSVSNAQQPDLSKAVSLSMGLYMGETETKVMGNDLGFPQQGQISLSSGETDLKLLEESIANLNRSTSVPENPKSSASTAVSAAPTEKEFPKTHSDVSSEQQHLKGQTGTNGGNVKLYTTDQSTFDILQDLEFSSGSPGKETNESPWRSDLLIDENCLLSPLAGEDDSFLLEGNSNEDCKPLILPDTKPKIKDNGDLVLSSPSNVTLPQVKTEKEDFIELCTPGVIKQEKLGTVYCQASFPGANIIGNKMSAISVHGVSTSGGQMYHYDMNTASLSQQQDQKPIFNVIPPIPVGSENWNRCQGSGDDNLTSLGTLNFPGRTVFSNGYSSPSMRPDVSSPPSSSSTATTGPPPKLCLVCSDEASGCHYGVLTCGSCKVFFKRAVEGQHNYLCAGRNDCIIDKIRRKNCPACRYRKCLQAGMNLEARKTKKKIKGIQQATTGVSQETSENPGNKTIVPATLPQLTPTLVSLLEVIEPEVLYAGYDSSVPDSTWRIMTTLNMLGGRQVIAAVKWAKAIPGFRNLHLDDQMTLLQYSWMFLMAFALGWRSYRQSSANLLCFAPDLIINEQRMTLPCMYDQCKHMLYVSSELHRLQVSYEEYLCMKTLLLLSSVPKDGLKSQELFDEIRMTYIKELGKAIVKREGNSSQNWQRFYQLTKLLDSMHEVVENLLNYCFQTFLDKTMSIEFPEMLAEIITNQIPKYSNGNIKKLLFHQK

SMILES | Potency
C[N+]1(C)CCC[C@H]1C(=O)[O-] | > 20.6 µM
NCc1ccccc1CC(=O)N[C@@H]1C(=O)N2C(C(=O)O)=C(CSc3nnnn3CC(=O)O)CS[C@@H]12 | > 20.6 µM
CC(=O)N[C@@H](CC(=O)O)C(=O)O | > 20.6 µM
C[C@H](CCC(=O)NCC(=O)O)[C@H]1CC[C@H]2[C@H]3[C@@H](C[C@@H](O)[C@]12C)[C@]1(C)CC[C@H](O)C[C@@H]1C[C@@H]3O | > 20.6 µM
COc1ccc([C@@H]2CC(=O)c3c(O)cc(O[C@H]4O[C@@H](CO[C@H]5O[C@@H](C)[C@@H](O)[C@@H](O)[C@@H]5O)[C@@H](O)[C@@H](O)[C@@H]4O)cc3O2)cc1O | > 20.6 µM
C[C@@]12CC3CC(N)(C1)C[C@@](C)(C3)C2 | > 20.6 µM
CS(=O)(=O)c1ccc([C@H](O)[C@H](CF)NC(=O)C(Cl)Cl)cc1 | > 20.6 µM
C1CCC(C(C[C@@H]2CCCCN2)C2CCCCC2)CC1 | > 20.6 µM
Cc1ccnc(N)c1 | > 46 µM
COc1ccc2c3c([nH]c2c1)[C@@H]1C[C@@H]2[C@@H](C[C@H](O)[C@H](OC)[C@H]2C(=O)O)CN1CC3 | > 20.6 µM
CC[C@@H]1OC(=O)[C@H](C)[C@H](O[C@@H]2C[C@](C)(OC)[C@H](O)[C@H](C)O2)[C@H](C)[C@H](O[C@@H]2O[C@@H](C)C[C@@H](N(C)C)[C@@H]2O)[C@](C)(O)C[C@H](C)C(=NOCOCCOC)[C@H](C)[C@H](O)[C@]1(C)O | > 20.6 µM
COC(=O)Nc1nc2ccc(SC(C)C)cc2[nH]1 | > 20.6 µM
NCC[C@H](O)C(=O)N[C@H]1C[C@@H](N)[C@@H](O[C@H]2O[C@@H](CN)[C@@H](O)[C@@H](O)[C@@H]2O)[C@@H](O)[C@@H]1O[C@H]1O[C@@H](CO)[C@@H](O)[C@@H](N)[C@@H]1O | > 20.6 µM
C=C(C)[C@H]1CC[C@]2(CO)CC[C@]3(C)[C@@H](CC[C@H]4[C@@]5(C)CC[C@@H](O)C(C)(C)[C@@H]5CC[C@@]43C)[C@H]12 | > 20.6 µM
CC[C@](C)(CN(C)C)OC(=O)c1ccccc1 | > 20.6 µM
C/C(=C(/CCO)SSC[C@@H]1CCCO1)N(C=O)Cc1cnc(C)nc1N | > 20.6 µM
COc1cc2c(cc1OC)-c1cc3ccc(OC)c(OC)c3c[n+]1CC2 | > 20.6 µM
CN[C@H]1[C@@H](O)[C@@H](NC)[C@@H]2O[C@@]3(O)C(=O)C[C@@H](C)O[C@H]3O[C@H]2[C@H]1O | > 20.6 µM
S=C(NC1CCCCC1)N1CCC([C@H]2C=NC=N2)CC1 | > 20.6 µM
CC(=O)O[C@H]1C[C@H]2CC[C@@H]3[C@@H](CC[C@]4(C)[C@H](OC(C)=O)[C@H]([N+]5(C)CCCCC5)C[C@@H]34)[C@]2(C)C[C@H]1[N+]1(C)CCCCC1 | > 20.6 µM

SMILES | Potency
O[C@H](c1cc(C(F)(F)F)nc2c(C(F)(F)F)cccc12)[C@H]1CCCCN1 | > 20.6 µM
CN(C)CCCO[C@H]1[C@@H]2OC(C)(C)O[C@@H]2O[C@@H]1[C@H](O)CO | > 20.6 µM
CN(C)/N=N\c1nc[nH]c1C(N)=O | > 20.6 µM
COCCOC(=O)C1=C(C)NC(C)=C(C(=O)OC(C)C)[C@H]1c1cccc([N+](=O)[O-])c1 | > 20.6 µM
CN(C)c1ccc(O)c2c1C[C@H]1C[C@H]3[C@@H](N(C)C)C(=O)C(C(N)=O)=C(O)[C@]3(O)C(=O)C1=C2O | > 20.6 µM
COc1ccc(CNc2ncncc2-c2ccccc2CN(C)C)c(OC)c1 | > 46 µM
C[N+]12CCC(CC1)[C@@H](OC(=O)C(O)(c1ccccc1)c1ccccc1)C2 | > 20.6 µM
O=C(NC[C@@H](O)CO)c1c(I)c(C(=O)NC[C@@H](O)CO)c(I)c(N(CCO)C(=O)CO)c1I | > 20.6 µM
CC[C@H](C)C(=O)O[C@@H]1C[C@H](C)C=C2C=C[C@H](C)[C@@H](CC[C@H]3C[C@@H](O)CC(=O)O3)[C@H]21 | > 20.6 µM
CN1CCC[C@@H](CC2c3ccccc3Sc3ccccc32)C1 | > 20.6 µM
O=C(c1cc(C(F)(F)F)cc(C(F)(F)F)c1)N1CCC[C@@]2(CCN(c3ccccn3)C2)C1 | > 46 µM
C[C@@H]1C[C@H](OC(=O)c2ccccc2O)CC(C)(C)C1 | > 20.6 µM
C#C[C@]1(O)CC[C@@H]2[C@H]3CCC4=Cc5oncc5C[C@]4(C)[C@@H]3CC[C@@]21C | > 20.6 µM
Cc1onc(-c2ccccc2Cl)c1C(=O)N[C@H]1C(=O)N2[C@H]1SC(C)(C)[C@H]2C(=O)O | > 20.6 µM
CC(=O)OCC(=O)[C@@]12OC(C)(C)O[C@@H]1C[C@H]1[C@H]3C[C@H](F)C4=CC(=O)C=C[C@@]4(C)[C@]3(F)[C@H](O)C[C@@]12C | 0.0128 µM (active)
COc1ccc(C[C@@](C)(N)C(=O)O)cc1OC | > 20.6 µM
CC(C)(N=NC(C)(C)C(=N)N)C(=N)N | > 9.22 µM
CO[C@]1(NC(=O)C2SC(=C(C(N)=O)C(=O)O)S2)C(=O)N2C(C(=O)O)=C(CSc3nnnn3C)CS[C@H]21 (stereo not given in full) | > 20.6 µM
CN[C@@H]1[C@H](O[C@H]2[C@@H](O[C@@H]3[C@@H](O)[C@@H](O)[C@@H](N=C(N)N)[C@@H](O)[C@@H]3N=C(N)N)O[C@@H](C)[C@]2(O)CO)O[C@H](CO)[C@@H](O)[C@@H]1O | > 20.6 µM
O=C(O)[C@@H]1CCCNC1 | > 20.6 µM
